Changes are numbered by the printed parent chain. Over roughly 24,000 sequences, “enrichment r” has its median near 0.99; the highest 2% begin near 3.7. Shown is part of a subset that was picked to be rich in the highest values.
T1: UNK ZnF1-3 (human, UniProt Q9C0B0 31-174)
T1 sequence: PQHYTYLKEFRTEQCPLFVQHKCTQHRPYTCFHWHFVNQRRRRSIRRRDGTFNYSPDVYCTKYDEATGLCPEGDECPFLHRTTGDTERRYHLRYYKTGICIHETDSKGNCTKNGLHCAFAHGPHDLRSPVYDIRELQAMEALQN

B1: 53612100_53613521_5214_CDS_ENSG00000086758_ENST00000262854|human|control|control (ssRNA)
RNA: GGGAGUUCUACAGUCCGACGAUCAGAGCGAUCAUCAAACCAGCGCCAGUUGUUGCUGUUGGAUUGCAGGUACUUAGUCAUCUGGGCUCUCCUUUUUGAGGAGAUGGCUGUCUUUUCAUAGAAAUCAAUCAGGAGCAACACUGGCAACAGAGGAUUGAGCAUCA
B2: chr1:163117127:163117128:-_ENSG00000143248_ENST00000313961|hu_hu|motif|central (ssRNA)
RNA: GGGAGUUCUACAGUCCGACGAUCGCAGGGUUAUUAUGGAGGAAAUAACUCACAGGAUGAUUUCAUAGCCUGGCUAAAUUACGGCUUGAUUAACUCCUGAUAAAACUCAGAGCGCACAAAGCGAGGCAGAGAAUCCUUUUCCAUCAACAGAGGAUUGAGCAUCA
B3: chr7:140404665:140404666:+_ENSG00000090266_ENST00000247866|hu_hu|hu_hu_hu_mus_False|28_98 (ssRNA)
RNA: GGGAGUUCUACAGUCCGACGAUCUGCUCCUACUCGUAGGCUGAGUCUACAGUGUCAGUCCUCGUCAUCAGGAGGGAUUCCCAGUUCUUCAUCUGUCCACUGUGAAGGAUCAGGAUAUGAAAAGUGACCCAGCACAGCAUCCGACAACAGAGGAUUGAGCAUCA
B4: chr9:34402745:34402746:-_ENSG00000164970_ENST00000297620|hu_hu|motif|central (ssRNA)
RNA: GGGAGUUCUACAGUCCGACGAUCGGGGACGACCAGCCUUGUUCGGGCCAUGACAUUGUUCUUCUUGGGUUGCUGGUUGACAGGGCGGCCCAUGCUGCCAUUCUUCAGGGAGCCCUUCCGGGCCAGCUCCCGCUGCUUCUCCUCCAACAGAGGAUUGAGCAUCA
B5: chr2:153237265:153237266:-_ENSMUSG00000061411_ENSMUST00000109784|mus_mus|mus_mus_mus_hu_False|1_98 (ssRNA)
RNA: GGGAGUUCUACAGUCCGACGAUCAAAAAAAAAAAAAGAAAAGUGUCCUUGUGCCCAAAGUCUCAGGUGCUUGGAGUGUGGCUAGAAACAGCUCUUUUGGAUCCCACCUCUUUCAAAAACAAAAUGUACCAACUGGUAGGCAGGCAACAGAGGAUUGAGCAUCA
B6: chr2:153237265:153237266:-_ENSMUSG00000061411_ENSMUST00000109784|mus_mus|mus_mus_mus_hu_False|1_108 (ssRNA)
RNA: B5 RNA with A32G, G37A
B7: chr2:153237265:153237266:-_ENSMUSG00000061411_ENSMUST00000109784|mus_mus|mus_mus_mus_hu_False|98_98 (ssRNA)
RNA: B5 RNA with A137G, G138A, C140G, A141C, G142A
B8: chr11:86532819:86532820:-_ENSMUSG00000047126_ENSMUST00000103186|perfect_dup|FALSE|FALSE (ssRNA)
RNA: GGGAGUUCUACAGUCCGACGAUCCAUGGCUCUGAGACAUUCUAGGGAGUCUUCUACUGAUAAGGAACCAAAGUAGUUGACUAACCACUCAGGGUUAAGAAGAUGGGUGUGAACCACUGCACGUUUUAUAUCAUAUAAAUCAGUCAACAGAGGAUUGAGCAUCA
B9: chr1:39494564:39494565:+_ENSG00000168653_ENST00000372967|hu_hu|hu_hu_hu_mus_True|18_38 (ssRNA)
RNA: GGGAGUUCUACAGUCCGACGAUCAUGCAUUCGCCUCAUCGUUUUGUACCGAAGCAAGCACUCUUCGAAGUCAUCGAACUCUAUCUUGCACUCCUUUUCUGCCCGAGUCCCACCGAUUCCAUGUGCACACUCUAUCCACUCUUUCAACAGAGGAUUGAGCAUCA
B10: chr14:89338683:89338684:+_ENSG00000165533_ENST00000346301|hu_hu|hu_hu_hu_mus_False|48_58 (ssRNA)
RNA: GGGAGUUCUACAGUCCGACGAUCGUGGUUGUUGUGGACCAGGGCCAGCCUGAAGCAUUGGUGGGCCAAGUUUGUAUCUCCUAUUCCCACAGCUACAUGCCCCAGGUUGUACCAGACAUCAGCUGCCUCUUCUUCAUUUUCAGCCAACAGAGGAUUGAGCAUCA
B11: chr11:6247107:6247108:+_ENSMUSG00000020456_ENSMUST00000003461|mus_mus|motif|central (ssRNA)
RNA: GGGAGUUCUACAGUCCGACGAUCAAACAUAGGUUCGUCCAUCUCAUUGUGGCCAUUUCGUCGAUAACACACCAGAUCAACGGCAACAUCCUUGUGGAAGGUGUUUCUCCACUCAGCUGCCACCUUGCAUACAUACAUGACAGCCAACAGAGGAUUGAGCAUCA
B12: chrX:41029285:41029286:+_ENSG00000124486_ENST00000378308|hu_hu|FALSE|FALSE (ssRNA)
RNA: GGGAGUUCUACAGUCCGACGAUCUGUAUGAGACCAUACCUCCAAGUCAUCAACCUGUCUGCCCUGGUUUGGAAAUCGAACUACAAAAGAGAGGUGUUUACCGCGGAAUGCUCUCGACAUAGGGAGAAUUGUUCUUUCCUCAUGCAACAGAGGAUUGAGCAUCA
B13: chr1:39494447:39494448:+_ENSG00000168653_ENST00000372967|hu_mus|hu_hu_hu_mus_False|18_38 (ssRNA)
RNA: GGGAGUUCUACAGUCCGACGAUCGCACCGAGCGGCGUUCUUAUAGGGCUGUUCUGCGCUUAGGAACAUAAAGUGCCGGUCCAGGCUGAUGCCCAGCCUUUUCUGGAUGUCAAGGAAAGGCAUGGCCCUGCAGUGCCCUUGUCACAACAGAGGAUUGAGCAUCA
B14: chrX:41000244:41000245:+_ENSG00000124486_ENST00000378308|hu_mus|motif|central (ssRNA)
RNA: GGGAGUUCUACAGUCCGACGAUCUGCUUCUUUCUUCAGCUCUUCAUCAGUUAAGUUUUCUAAAAACUGUGGAACCAUUUCGGUUAUUGGAAGAAAGUACUUUUUCACUGUGUGAAGAGUAAGAAACUCAUAGCACUGUCCAAACAACAGAGGAUUGAGCAUCA
B15: 54592465_54592585_3431_3pUTR_ENSMUSG00000005225_ENSMUST00000119706|mouse|control|control (ssRNA)
RNA: GGGAGUUCUACAGUCCGACGAUCUUGCUUGGCUUAAAAUUUUAUUACAAGUGUUUUUAAGAGGCAAGGUCUUGCUAUGUUGUUCAGGUUAAUCUCCAAAUCUUGGGCUCAAAUAAUACUUUACUCUCAUACUUCUGGGUAGCUCAACAGAGGAUUGAGCAUCA
B16: chr4:56294251:56294252:-_ENSG00000134852_ENST00000309964|hu_hu|FALSE|FALSE (ssRNA)
RNA: GGGAGUUCUACAGUCCGACGAUCAACAUAGCACUGAGGUAUUUUUUAUUUUUAAAAUUGAAGGAAACAAAGUCUGGAUCUAAUUAUUUUUACAUUUACAAAAACUGCUACUGCUUGGCUCUUUUGCUAUAAGUUUAGGUUCUGCAACAGAGGAUUGAGCAUCA
B17: chr4:56294251:56294252:-_ENSG00000134852_ENST00000309964|hu_hu|motif|central (ssRNA)
RNA: B16 RNA with U80G, A81G
B18: chr1:34870196:34870197:-_ENSMUSG00000037503_ENSMUST00000047534|mus_mus|FALSE|FALSE (ssRNA)
RNA: GGGAGUUCUACAGUCCGACGAUCUGAGCCCAUCUACUCAUCAGAUUGCAUAAAAAAUUAAAACAGUAUGAAUUUACAUCUAAUUGAACUGGCUUGGGAUGGACAGUCUGCCCGUUCCUUUGUUUUGACACAUAAGUUCCAUGACAACAGAGGAUUGAGCAUCA
B19: chr1:34870196:34870197:-_ENSMUSG00000037503_ENSMUST00000047534|mus_mus|motif|central (ssRNA)
RNA: B18 RNA with U80G, A81G
B20: chr4:17845017:17845018:+_ENSG00000109805_ENST00000514176|hu_mus|hu_hu_hu_mus_False|48_58 (ssRNA)
RNA: GGGAGUUCUACAGUCCGACGAUCGCUCUCUUAACUUGUAUCUUCAUUAAGGAACUCUGCAAGGUUAAGUUUACUUUUUCUAGUGCUGCGGUUUUGGGCUCGUCUGGGUAAUCUCAUCUUCAUUUCUGAUGGUGGUUCAUGAUCCAACAGAGGAUUGAGCAUCA
B21: chr6:114281168:114281169:-_ENSG00000196591_ENST00000368632|hu_hu|hu_hu_hu_mus_True|1_18 (ssRNA)
RNA: GGGAGUUCUACAGUCCGACGAUCUUCCAUUUUUCGGUAUAAACCAUAAUUUAGCAGCAAGUUAUGAGUCAUCCGGAUUCUAUGAGGCUUCAUGGGAUGACCCUGGCCAUAAUAAUAAUUUCCAAUAUCACCAUCAUACUAGAACAACAGAGGAUUGAGCAUCA
B22: 83260623_83262902_554_CDS_ENSMUSG00000031715_ENSMUST00000043359|mouse|control|control (ssRNA)
RNA: GGGAGUUCUACAGUCCGACGAUCUUCUUUUUGCUUUCCAGGUGAUCCAUGAUCAAAUACUUCCUCCAUCUCGGUGUCCGCGGGGCCCGAGCCCGCAGCACACGGAGCCGCGGGCGCCGCGCCGCCCUCGGGGCCGCCUUUGUUCAACAGAGGAUUGAGCAUCA

The binders below were run against T1, UNK ZnF1-3 (assay: nsRBNS (natural sequence RNA bind-n-seq); RBNS binding buffer (assumed for nsRBNS): 25 mM Tris pH 7.5, 150 mM KCl, 3 mM MgCl2, 0.01% Triton X-100, 500 ug/ml BSA, 20 U/ml SUPERase-In, 4 C; UNK is unkempt and MSI1 is Musashi-1; names of the RNAs are library labels; protein concentration not given here; high values mean tight binding).

Binder	binding signal [enrichment R]
B1	1.05
B2	1.52
B3	0.773
B4	0.859
B5	4.8
B6	4.2
B7	3.61
B8	1.15
B9	0.624
B10	0.726
B11	0.7
B12	1.07
B13	0.685
B14	0.545
B15	1.3
B16	4.1
B17	3.76
B18	1.33
B19	1.36
B20	0.378
B21	1
B22	0.826
